PubChem BioAssay
The source made the active and inactive calls.

Columns and labels:
[1] = E. coli DRC41 culture turbidity changes, primary screen, E. coli filamentation inducer project, strain DRC41, OD650, 48 h (AID 1152);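 note: E. coli MC1000 strain DRC41 lacking acrAB efflux pump and sulA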; conditions: E. coli DRC41 (acrAB sulA), higher = more signal, called active from +8 up or from −8 down
[2] = small-molecule binders of probe aLefty1, primary screen, biochemical, small-molecule microarray, 635/667 nm fluorescence (AID 1153); conditions: higher = more signal;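 note: score merges spot fluorescence with signal-to-noise ratio from the scanned slide images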
[3] = PSAC antagonists in infected red cells, primary screen, cell-based, P. falciparum Indochina, OD700, 1 h (AID 1154); conditions: P. falciparum Indochina infected RBC osmotic lysis, higher = more signal, called active from +8 up or from −8 down
[4] = PSAC antagonists in infected red cells, primary screen, cell-based, P. falciparum Indochina, OD700, 2 h (AID 1155);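 note: lysis reports solute entry through the parasite surface anion channel PSAC; channel blockers reduce lysis of infected cells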; conditions: P. falciparum Indochina infected erythrocytes, osmotic lysis OD700; higher = more signal, called active from +8 up or from −8 down
[5] = osmotic lysis modulators in infected erythrocytes, primary screen, PSAC antagonist project, cell-based, P. falciparum Indochina, OD700, 3 h (AID 1156); conditions: higher = more signal, called active from +8 up or from −8 down
[6] = PSAC antagonists in infected red cells, primary screen, cell-based, P. falciparum Indochina, OD700, 18 h (AID 1157); conditions: P. falciparum Indochina infected erythrocytes, osmotic lysis OD700, 18 h; higher = more signal, called active from +8 up or from −8 down
[7] = modulators of S6 phosphorylation in cells, primary screen, cell-based, A549, cytoblot, luminescence, serum-stimulated (AID 1158); conditions: A549 phospho-S6 cytoblot, 5 h, higher = more signal;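 note: serum-stimulated A549 lung adenocarcinoma cells; signal is phosphorylated S6 detected by cytoblot immunostaining with HRP secondary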
[8] = target: NADPH oxidase 2 (Homo sapiens) (UniProt P04839); assay: NOX2-dependent H2O2 signal modulators, primary screen, NOX inhibitor project, cell-based, HEK293-NOX2, PMA-stimulated, Amplex Red fluorescence (AID 1159); conditions: 45 min, higher = more signal, called active from +8 up or from −8 down; note: test concentration not given here
Chain of NADPH oxidase 2 (Homo sapiens) (P04839 whole entry, looked up): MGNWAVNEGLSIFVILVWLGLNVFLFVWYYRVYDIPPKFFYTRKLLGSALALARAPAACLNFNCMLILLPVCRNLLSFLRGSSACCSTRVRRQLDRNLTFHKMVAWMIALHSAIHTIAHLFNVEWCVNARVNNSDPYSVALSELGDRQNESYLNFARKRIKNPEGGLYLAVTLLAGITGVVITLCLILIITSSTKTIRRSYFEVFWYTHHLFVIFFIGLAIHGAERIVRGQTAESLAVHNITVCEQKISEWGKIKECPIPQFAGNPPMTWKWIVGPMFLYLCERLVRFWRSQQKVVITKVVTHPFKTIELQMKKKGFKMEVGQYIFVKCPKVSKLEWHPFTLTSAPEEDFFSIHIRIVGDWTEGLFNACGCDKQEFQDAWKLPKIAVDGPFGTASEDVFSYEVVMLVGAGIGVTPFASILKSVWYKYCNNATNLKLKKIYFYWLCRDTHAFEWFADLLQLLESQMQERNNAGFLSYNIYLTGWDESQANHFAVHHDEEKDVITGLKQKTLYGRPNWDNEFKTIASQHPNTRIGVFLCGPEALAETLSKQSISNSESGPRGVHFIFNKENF

[9] = target: NADPH oxidase 4 (Homo sapiens) (UniProt Q9NPH5); assay: NOX4-dependent H2O2 signal modulators, primary screen, NOX inhibitor project, cell-based, HEK293-NOX4, tetracycline-induced, Amplex Red fluorescence (AID 1160); conditions: 45 min, higher = more signal, called active from +8 up or from −8 down
Chain of NADPH oxidase 4 (Homo sapiens) (Q9NPH5 whole entry, looked up): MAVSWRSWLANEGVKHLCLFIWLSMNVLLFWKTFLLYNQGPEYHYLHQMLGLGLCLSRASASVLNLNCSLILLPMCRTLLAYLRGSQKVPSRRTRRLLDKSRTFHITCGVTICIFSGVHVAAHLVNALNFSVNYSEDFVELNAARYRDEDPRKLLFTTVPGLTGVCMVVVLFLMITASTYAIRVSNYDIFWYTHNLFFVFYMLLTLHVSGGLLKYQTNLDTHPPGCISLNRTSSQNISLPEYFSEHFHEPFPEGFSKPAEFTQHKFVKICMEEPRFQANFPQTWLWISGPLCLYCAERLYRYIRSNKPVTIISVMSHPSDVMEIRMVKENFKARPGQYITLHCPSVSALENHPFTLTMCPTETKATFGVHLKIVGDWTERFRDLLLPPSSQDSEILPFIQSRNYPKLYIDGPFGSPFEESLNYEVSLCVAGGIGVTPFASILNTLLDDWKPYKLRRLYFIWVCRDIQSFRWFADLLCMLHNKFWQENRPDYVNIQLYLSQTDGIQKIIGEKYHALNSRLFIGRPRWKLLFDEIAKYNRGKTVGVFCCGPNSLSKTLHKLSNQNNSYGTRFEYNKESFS

[10] = target: NADPH oxidase 5 (Homo sapiens) (UniProt Q96PH1); assay: NOX5-dependent H2O2 signal modulators, primary screen, NOX inhibitor project, cell-based, HEK293-NOX5, Amplex Red fluorescence (AID 1161); conditions: HEK293-NOX5, ionomycin, 45 min, higher = more signal
Chain of NADPH oxidase 5 (Homo sapiens) (Q96PH1 whole entry, looked up): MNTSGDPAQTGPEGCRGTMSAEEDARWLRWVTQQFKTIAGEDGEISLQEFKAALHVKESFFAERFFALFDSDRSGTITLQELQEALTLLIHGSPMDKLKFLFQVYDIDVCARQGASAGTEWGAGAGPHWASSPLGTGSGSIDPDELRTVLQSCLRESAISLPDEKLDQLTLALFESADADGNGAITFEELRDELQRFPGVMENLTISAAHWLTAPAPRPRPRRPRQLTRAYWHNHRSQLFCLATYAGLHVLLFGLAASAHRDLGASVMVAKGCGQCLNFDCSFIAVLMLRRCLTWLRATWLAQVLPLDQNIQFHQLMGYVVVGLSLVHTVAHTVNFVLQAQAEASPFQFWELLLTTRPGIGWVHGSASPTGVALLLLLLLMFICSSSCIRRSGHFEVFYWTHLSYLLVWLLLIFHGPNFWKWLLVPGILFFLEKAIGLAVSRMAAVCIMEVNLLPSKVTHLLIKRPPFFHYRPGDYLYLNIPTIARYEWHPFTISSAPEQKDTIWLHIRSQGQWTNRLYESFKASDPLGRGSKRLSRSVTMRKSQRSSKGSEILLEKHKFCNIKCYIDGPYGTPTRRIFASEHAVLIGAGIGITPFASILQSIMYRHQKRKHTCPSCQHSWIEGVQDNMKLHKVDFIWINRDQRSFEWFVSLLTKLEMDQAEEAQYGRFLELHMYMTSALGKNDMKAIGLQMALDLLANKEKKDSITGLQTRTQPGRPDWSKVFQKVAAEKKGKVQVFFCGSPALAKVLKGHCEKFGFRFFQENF

[11] = A549 cell viability effects, profiling panel, calcein-AM fluorescence, 48 h, basal (AID 1162); conditions: higher = more signal; note: test concentration not given here
[12] = adipocyte viability effects, profiling panel, cell-based, 3T3-L1 adipocytes, calcein-AM fluorescence, 48 h, basal (AID 1163); conditions: 3T3-L1 adipocytes viability, higher = more signal; note: test concentration not given here
[13] = HepG2 cell viability effects, profiling panel, calcein-AM fluorescence, 48 h, basal (AID 1164); conditions: higher = more signal; note: test concentration not given here
[14] = MM1S cell viability effects, profiling panel, calcein-AM fluorescence, 48 h, basal (AID 1165); conditions: higher = more signal;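 note: viability of MM1S multiple myeloma cells under basal unstimulated conditions; test concentration not given here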
[15] = basal RPMI8226 viability, no added stimulus, profiling panel, cell-based, calcein-AM fluorescence, 48 h, PK04 Diversity Set (AID 1166); conditions: RPMI8226 myeloma viability, higher = more signal;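 note: cells grown under basal conditions without added stimulus; test concentration not given here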
[16] = basal HepG2 mitochondrial membrane potential changes, profiling panel, cell-based, JC-1 fluorescence, 24 h, 100 nL compound (AID 1167); conditions: higher = more signal; note: test concentration not given here
[17] = basal 3T3-L1 adipocyte mitochondrial potential changes, profiling panel, cell-based, JC-1 fluorescence, 3T3-L1 adipocytes, 24 h, 100 nL compound (AID 1168); conditions: JC-1 mitochondrial fluorescence, higher = more signal, called active from +8 up or from −8 down; note: test concentration not given here
[18] = basal RPMI8226 mitochondrial membrane potential changes, profiling panel, cell-based, JC-1 fluorescence, 24 h, 100 nL compound (AID 1169); conditions: RPMI8226 myeloma, JC-1 mitochondrial potential fluorescence, higher = more signal; note: test concentration not given here
[19] = basal MM1S mitochondrial membrane potential changes, profiling panel, cell-based, JC-1 fluorescence, 24 h, 100 nL compound (AID 1170); conditions: higher = more signal; note: test concentration not given here
[20] = A549 lung cancer cell viability effects, profiling panel, resazurin fluorescence, 24 h, PK04 Diversity Set (AID 1171); conditions: higher = more signal, called active from +8 up or from −8 down; note: test concentration not given here

Compound	z-score [1]	composite z-score [2]	z-score [3]	z-score [4]	z-score [5]	z-score [6]	z-score [7]	z-score [8]	z-score [9]	z-score [10]	z-score [11]	z-score [12]	z-score [13]	z-score [14]	z-score [15]	z-score [16]	z-score [17]	z-score [18]	z-score [19]	z-score [20]
COC(=O)C(CC#Cc1ccc2c(c1)[C@]1(C(=O)N2)[C@H](C(N)=O)[C@H]2C(=O)O[C@H](c3ccccc3)[C@H](c3ccccc3)N2[C@@H]1c1ccccc1OCCO)C(=O)OC	0.879 (inactive)	0.0622	14.2 (active)	3.83 (inactive)	1.02 (inactive)	1.47 (inactive)	-0.127	1.9 (inactive)	0.723 (inactive)	0.904	-0.782	-0.436	-4.23	-3.4	-4.62	-0.82	4.3 (inactive)	-1.18	-2.2	-2.83 (inactive)
O=C1c2ccccc2[C@@]2(Cc3ccccc3N(CC(F)(F)F)C2=O)[C@H](c2ccc(CO)cc2)N1Cc1ccccc1	-0.98 (inactive)	-0.0626	-0.0567 (inactive)	-0.992 (inactive)	0.11 (inactive)	-1.93 (inactive)	2.33	-2.06 (inactive)	-2.39 (inactive)	-2.36	-0.293	1.21	-1.13	0.191	-2.24	-0.631	-2.33 (inactive)	0.928	-1.09	-0.279 (inactive)
CC(C)[Si]1(C(C)C)OCc2cc(-c3ccc(-c4ccc(Cl)c(Cl)c4)o3)nc(-c3ccc(Oc4ccccc4)cc3)c21	-1.08 (inactive)	-0.21	1.88 (inactive)	0.352 (inactive)	0.0032 (inactive)	0.533 (inactive)	-0.203	-4.58 (inactive)	0.169 (inactive)	-1.54	-0.222	-1.06	-0.879	0.0719	-0.605	0.213	-0.966 (inactive)	0.17	0.0397	-0.232 (inactive)
CCCCN1CC=CC23O[C@@H]4/C=C\CCC(C)OC(=O)C4[C@H]2C(=O)N(CCO)[C@@H]3C1=O (stereo not given in full)	1.36 (inactive)	-0.386	2.6 (inactive)	0.254 (inactive)	0.336 (inactive)	0.479 (inactive)	0.7	1.01 (inactive)	0.416 (inactive)	2.29	-0.266	0.555	-0.406	-0.0157	-1.19	0.0609	-0.0386 (inactive)	0.881	0.213	0.265 (inactive)
[N-]=[N+]=NCc1ccccc1[C@H]1OC(c2ccc(OCCCO)cc2)=N[C@@]1(Cc1ccccc1N=[N+]=[N-])C(=O)N1CCOCC1	-0.476 (inactive)	0.181	28.3 (active)	22 (active)	2.5 (inactive)	3.77 (inactive)	-0.318	-5.55 (inactive)	-1.03 (inactive)	-2.42	-0.612	-0.182	-0.659	-2.69	-3.44	-1.26	-0.866 (inactive)	-1.11	-2.14	-0.772 (inactive)
COCCOC(=O)N1C(=O)[C@@]2(c3cc(C#CCNC(N)=O)ccc31)[C@H](c1ccccc1OCCO)N1[C@H](c3ccccc3)[C@H](c3ccccc3)OC(=O)[C@H]1[C@@H]2C(=O)N1CCCCCCC1	-0.583 (inactive)	0.359	1.21 (inactive)	0.696 (inactive)	0.346 (inactive)	0.238 (inactive)	-0.418	1.39 (inactive)	1.05 (inactive)	0.903	-0.396	-0.0319	0.371	-1.22	0.56	-1.51	-1.3 (inactive)	-0.441	-0.911	0.519 (inactive)
